Holding throughout (experiment): NCI-60 one-dose screen, 48 h (100 = growth as untreated, 0 = no growth, -100 = all killed)
For one assay, the system named is SR leukemia. As to conditions: 10 µM.
In a further assay the test system is RPMI-8226 leukemia. Particulars: 10 µM.
A further assay concerns OVCAR-8 ovarian. As to conditions: 10 µM.
In another assay the test system is OVCAR-5 ovarian. Particulars: 10 µM.
The test system of another assay is OVCAR-4 ovarian. As to conditions: 10 µM.
In the next assay the test system is SK-OV-3 ovarian. Particulars: 10 µM.
For the next assay, the system named is IGROV1 ovarian. Particulars: 10 µM.
The next assay has as its system OVCAR-3 ovarian. Particulars: 10 µM.
The next assay has as its system HS 578T breast. Particulars: 10 µM.
Another assay relates to NCI/ADR-RES ovarian. Particulars: 10 µM.
A further assay deals with T-47D breast. As to conditions: 10 µM.
The next assay deals with BT-549 breast. Particulars: 10 µM.
In a further assay the test system is MDA-MB-435 melanoma. Particulars: 10 µM.
Another assay has as its system SW-620 colon. As to conditions: 10 µM.
The next assay relates to MCF7 breast. As to conditions: 10 µM unless noted.
The subject of another assay is HCT-116 colon. As to conditions: 10 µM.
The test system of a further assay is HCC-2998 colon. Particulars: 10 µM.
The subject of a further assay is KM12 colon. Particulars: 10 µM.

Molecules are shown by their SMILES. This is part of a sample that, as a whole, favours compounds with a hit. Of some 83,000 tested, about 20% had one in any assay.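 Values shown are percent growth following 48 h exposure of cells in 96-well plates to a single concentration of compound; below 10 was considered active.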 A number with no mark means an inactive call. Active and inactive are the calls of the source.

As for `CN(C)Cc1cc(C(C)(C)CC(C)(C)C)ccc1O`, the growth in the assay on SR leukemia was 87.7%; in the assay with RPMI-8226 leukemia it was 95.7%; in the assay on OVCAR-8 ovarian, 106%; in the assay with OVCAR-5 ovarian, 98.5%; with OVCAR-4 ovarian, 86.5%; in the assay on SK-OV-3 ovarian, 94.5%. Moreover, the growth in the assay on IGROV1 ovarian was 85.7%; in the assay with OVCAR-3 ovarian, 88.4%; in the assay with HS 578T breast it was 106%; with NCI/ADR-RES ovarian it was 91.5%; in the assay with T-47D breast, 86.4%; in the assay on BT-549 breast, 100%. For the same compound, the growth in the assay with MDA-MB-435 melanoma was 107%; with SW-620 colon it was 109%; in the assay with MCF7 breast it was 95.4%; in the assay with HCT-116 colon, 89.3%; in the assay with HCC-2998 colon it was 96.5%; with KM12 colon, 104%.
Consider `CCCCC(CC)COC(C)=O` (stereo not given), for which the growth in the assay with SR leukemia is 103%; with RPMI-8226 leukemia it was 110%; in the assay on OVCAR-8 ovarian, 102%; in the assay on OVCAR-5 ovarian it was 103%; in the assay with OVCAR-4 ovarian, 100%; with SK-OV-3 ovarian it was 101%. The growth in the assay with IGROV1 ovarian is 112%; in the assay with OVCAR-3 ovarian it was 105%; with HS 578T breast, 106%; with NCI/ADR-RES ovarian, 99.2%; with T-47D breast, 97.2%; in the assay on BT-549 breast, 107%. For the same compound, the growth is 105% in the assay on MDA-MB-435 melanoma; 104% in the assay on SW-620 colon; 96% with MCF7 breast; 108% in the assay with HCT-116 colon; 105% with HCC-2998 colon; 101% in the assay on KM12 colon.
In the case of `COC(=O)C(O)c1ccccc1` (stereo not given), the growth is 108% in the assay on SR leukemia; 111% with RPMI-8226 leukemia; 108% in the assay with OVCAR-8 ovarian; 97.6% in the assay with OVCAR-5 ovarian; 113% with OVCAR-4 ovarian; 105% in the assay on SK-OV-3 ovarian. The growth in the assay with IGROV1 ovarian was 123%; with OVCAR-3 ovarian, 104%; with HS 578T breast it was 125%; in the assay on NCI/ADR-RES ovarian, 110%; in the assay on T-47D breast, 107%; in the assay with BT-549 breast, 109%. Besides, the growth in the assay with MDA-MB-435 melanoma was 107%; with SW-620 colon, 111%; with MCF7 breast it was 99.3%; in the assay with HCT-116 colon it was 97.7%; in the assay with HCC-2998 colon, 104%; with KM12 colon it was 106%.
Take `COC(=O)/C=C\C(=O)OC`: the growth in the assay with SR leukemia is 103%; with RPMI-8226 leukemia, 114%; with OVCAR-8 ovarian, 108%; in the assay with OVCAR-5 ovarian it was 116%; in the assay with OVCAR-4 ovarian it was 115%; in the assay with SK-OV-3 ovarian it was 118%. In addition, the growth was 113% with IGROV1 ovarian; 119% in the assay with OVCAR-3 ovarian; 113% in the assay on HS 578T breast; 111% in the assay on NCI/ADR-RES ovarian; 113% with T-47D breast; 99.7% with BT-549 breast. For the same compound, the growth with MDA-MB-435 melanoma is 115%; in the assay on SW-620 colon, 105%; with MCF7 breast it was 103%; with HCT-116 colon, 108%; in the assay with HCC-2998 colon, 103%; with KM12 colon it was 113%.
For the compound `C[C@]12CC[C@@H]3c4ccc(OCC(=O)O)cc4CC[C@H]3[C@@H]1CCC2=O`, the growth in the assay on SR leukemia was 88.5%; in the assay with RPMI-8226 leukemia it was 121%; with OVCAR-8 ovarian, 109%; with OVCAR-5 ovarian, 107%; in the assay with OVCAR-4 ovarian, 95.8%; in the assay on SK-OV-3 ovarian it was 115%. Moreover, the growth in the assay on IGROV1 ovarian is 107%; in the assay on OVCAR-3 ovarian, 101%; in the assay with HS 578T breast, 95.5%; with NCI/ADR-RES ovarian, 96.4%; in the assay on T-47D breast, 114%; in the assay on BT-549 breast, 102%. Moreover, the growth in the assay with MDA-MB-435 melanoma is 116%; in the assay with SW-620 colon, 102%; with MCF7 breast, 130%; in the assay with HCT-116 colon it was 103%; in the assay with KM12 colon, 105%.
In the case of `CC(=O)c1ccc2c(ccc3ccccc32)c1`, the growth is 97.2% in the assay on SR leukemia; 101% in the assay on RPMI-8226 leukemia; 94.7% in the assay with OVCAR-8 ovarian; 104% with OVCAR-5 ovarian; 100% with OVCAR-4 ovarian; 112% in the assay with SK-OV-3 ovarian. For the same compound, the growth was 101% in the assay on IGROV1 ovarian; 115% in the assay on OVCAR-3 ovarian; 107% in the assay on HS 578T breast; 108% in the assay on NCI/ADR-RES ovarian; 98.9% in the assay with T-47D breast; 98.1% in the assay on BT-549 breast. Also, the growth in the assay with MDA-MB-435 melanoma was 96.3%; in the assay on SW-620 colon it was 99.7%; with MCF7 breast, 96.3%; in the assay on HCT-116 colon it was 90.3%; in the assay on HCC-2998 colon it was 109%; in the assay on KM12 colon, 106%.
Take `C#Cc1cccc(NC(=O)c2ccc(Cl)cc2Cl)c1`: the growth in the assay on SR leukemia is 115%; with RPMI-8226 leukemia, 78.1%; with OVCAR-8 ovarian, 105%; in the assay with OVCAR-5 ovarian, 110%; with OVCAR-4 ovarian, 95.5%; in the assay on SK-OV-3 ovarian it was 95.5%. Besides, the growth with IGROV1 ovarian was 115%; in the assay on OVCAR-3 ovarian it was 109%; in the assay on HS 578T breast, 108%; with NCI/ADR-RES ovarian, 104%; in the assay on T-47D breast, 95.2%; in the assay on BT-549 breast it was 111%. Further, the growth with MDA-MB-435 melanoma is 103%; in the assay with SW-620 colon, 91.9%; with MCF7 breast it was 90.3%; with HCT-116 colon it was 93.2%; in the assay with HCC-2998 colon, 113%; with KM12 colon, 115%.
Regarding `COc1cc(/C=C(\C#N)C(=O)c2ccccc2)ccc1OCc1ccccc1`, the growth was 109% in the assay with SR leukemia; 107% with RPMI-8226 leukemia; 108% in the assay on OVCAR-8 ovarian; 103% in the assay with OVCAR-5 ovarian; 106% in the assay with OVCAR-4 ovarian; 107% in the assay on SK-OV-3 ovarian. Further, the growth with IGROV1 ovarian was 91.1%; in the assay on OVCAR-3 ovarian it was 101%; with HS 578T breast, 97.5%; in the assay on NCI/ADR-RES ovarian, 98.4%; in the assay with T-47D breast, 105%; in the assay on BT-549 breast, 94.9%. Also, the growth in the assay with MDA-MB-435 melanoma was 101%; with SW-620 colon it was 99.4%; with MCF7 breast it was 96.6%; in the assay on HCT-116 colon, 104%; in the assay with HCC-2998 colon it was 89.8%; in the assay on KM12 colon, 99.1%.
Consider `Nc1ncnc2[nH]ncc12`, for which the growth in the assay with SR leukemia was 26.1%; with RPMI-8226 leukemia, 8.64% (active); with OVCAR-8 ovarian it was 6.29% (active); in the assay with OVCAR-5 ovarian, 20.5%; in the assay on OVCAR-4 ovarian, -5.84% (active); in the assay on SK-OV-3 ovarian it was 2.06% (active). The growth in the assay on IGROV1 ovarian is 6.63% (active); in the assay on OVCAR-3 ovarian, -22.2% (active); in the assay on HS 578T breast, 37.3%; in the assay on NCI/ADR-RES ovarian it was 0.445% (active); in the assay on T-47D breast it was 6% (active); with BT-549 breast it was -32.8% (active). Also, the growth in the assay with MDA-MB-435 melanoma is 15.2%; in the assay on SW-620 colon, 17.5%; in the assay on MCF7 breast, 7.48% (active); in the assay with HCT-116 colon it was 5.13% (active); in the assay on KM12 colon, 18%.

(Values after PubChem BioAssay (NCI).)
